Screening data as filed in PubChem.
3T3 cytotox = NIH 3T3 cell cytotoxicity; NIH 3T3 viability, CellTiter-Glo ATP luminescence, 48-72 h; Potency, µM (top dose mostly 96.7 µM), hits mostly inhibitors; 4.3% of 94,000 active; further: nearly all actives have a fitted effect of over 55% in size
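Luminescent ATP readout (CellTiter-Glo, 10 min RT) after 48 or 72 hr compound exposure of NIH 3T3 cells seeded at 400 cells/well in 1536-well format; quantitative HTS.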
GPT2 inh = blocks human glutamate pyruvate transaminase 2 | Q8TD30 | Recombinant GPT2, coupled pyruvate oxidase/HRP Amplex Red fluorescence | Potency, µM (highest dose often 57.7 µM), actives largely listed as inhibitors | 0.25% of 100,000 active | AID 1671188; further: nearly all actives have a fitted effect of over 60% in size
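Inhibition is scored from Amplex Red fluorescence generated when pyruvate oxidase and HRP act on pyruvate released by GPT2. Reactions contain 10ng/uL enzyme, 250uM a-KG and 2mM L-alanine and run 30 min at room temperature.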
hNpr1 antagonist = blocks ANP-stimulated signaling of human Npr1 receptor; P16066; HEK293 hNpr1 GloSensor cGMP, ANP-stimulated luminescence; Potency, µM (doses to about 46.3 µM), hits mostly inhibitors; 1.6% of 76,000 active; calls by dose curve; further: nearly all actives have a fitted effect of over 60% in size
Target sequence (P16066 whole entry, looked up): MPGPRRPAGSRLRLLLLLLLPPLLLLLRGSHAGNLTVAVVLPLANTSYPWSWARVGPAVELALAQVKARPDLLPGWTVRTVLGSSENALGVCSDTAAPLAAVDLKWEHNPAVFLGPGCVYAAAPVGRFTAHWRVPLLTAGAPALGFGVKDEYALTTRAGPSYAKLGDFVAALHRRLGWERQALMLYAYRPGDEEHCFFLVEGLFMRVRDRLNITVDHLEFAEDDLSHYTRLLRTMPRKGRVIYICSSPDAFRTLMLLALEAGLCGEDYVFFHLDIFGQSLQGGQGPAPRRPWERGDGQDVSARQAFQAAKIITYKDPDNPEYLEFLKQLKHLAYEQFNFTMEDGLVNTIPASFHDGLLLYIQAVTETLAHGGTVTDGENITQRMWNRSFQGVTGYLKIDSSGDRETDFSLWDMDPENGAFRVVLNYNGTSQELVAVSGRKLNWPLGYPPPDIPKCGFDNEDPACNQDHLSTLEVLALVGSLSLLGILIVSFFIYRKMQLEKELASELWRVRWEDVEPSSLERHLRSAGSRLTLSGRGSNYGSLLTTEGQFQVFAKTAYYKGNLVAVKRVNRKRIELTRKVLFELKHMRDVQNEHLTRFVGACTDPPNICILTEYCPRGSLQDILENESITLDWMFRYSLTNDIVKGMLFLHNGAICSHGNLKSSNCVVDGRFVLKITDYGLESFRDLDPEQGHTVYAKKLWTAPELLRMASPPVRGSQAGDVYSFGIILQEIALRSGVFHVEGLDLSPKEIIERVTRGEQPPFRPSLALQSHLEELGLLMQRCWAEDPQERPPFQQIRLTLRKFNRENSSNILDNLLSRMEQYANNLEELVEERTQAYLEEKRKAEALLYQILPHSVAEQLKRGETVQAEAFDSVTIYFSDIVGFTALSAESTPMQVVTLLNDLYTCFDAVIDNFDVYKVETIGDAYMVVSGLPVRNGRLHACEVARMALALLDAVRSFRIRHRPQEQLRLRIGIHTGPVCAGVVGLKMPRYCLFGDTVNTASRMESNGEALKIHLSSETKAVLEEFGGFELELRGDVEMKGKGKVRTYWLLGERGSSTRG
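HEK293 cells stably expressing human Npr1 and cGMP GloSensor pGS-40F, loaded 2 h with 2% GloSensor reagent, given compound 30 min at room temperature. Luminescence read before and 20 min after 0.1 nM hNppA.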
HEK cytotox = HEK 293 cell cytotoxicity; HEK 293 viability, ATP luminescence (CellTiter-Glo), 48-72 h; 6.6% of 94,000 active; AID 1345083; Potency, µM (top dose mostly 115 µM), hits mostly inhibitors; further: nearly all actives have a fitted effect of over 60% in size
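HEK 293 cells at 250 cells/well were exposed to compounds by pintool transfer for 48 or 72 hr at 37 degree Celsius, 5% CO2. Viability was read as ATP-coupled luminescence with CellTiter-Glo after 10 min at room temperature.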
Luciferase inh = Photinus pyralis luciferase inhibition; P08659; purified P. pyralis luciferase, luminescence, biochemical; Potency, µM (top dose mostly 115 µM), most hits filed as inhibitors; 2.5% of 76,000 active; AID 1347043; further: nearly all actives have a fitted effect of over 65% in size
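Luminescence read by CCD imaging after purified firefly luciferase (10nM final) was added to substrate buffer holding 10uM D-luciferin and 10uM ATP, pH 7.5, pre-dosed with compound.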
A number is an active result; n = inactive; u = inconclusive; x = no result given; [ ] = dose if it differs, or a comment. Only some compounds are listed: those with a hit (about 10% of all), similar ones and a draw of the others. Unless noted, the call rests on the fitted dose curve; in most records, active means well fitted curve in the direction sought with a large enough effect; inconclusive means small, poorly fitted or top-dose-only effect, or another doubt; inactive means no such curve, though single readings can be large; an effect the other way counts as inactive or inconclusive.

SMILES	3T3 cytotox	GPT2 inh	hNpr1 antagonist	HEK cytotox	Luciferase inh
COc1ccc(NC(=O)C2CCCCC(=O)N2)cc1F (stereo not drawn)	n	n	n	n	n
O=C(c1cc(F)ccc1F)N1CCC(OCCOc2ccc(F)cc2)CC1	u	n	x	u	x
O=C(NCC1CCCCC1)C1CCN(c2nccc(Nc3ccccc3Cl)n2)CC1	32µM	n	x	35µM	x
COc1ccccc1Nc1ccnc(N2CCCC(C(=O)NCCc3ccc(F)cc3)C2)n1 (stereo not drawn)	u	n	x	u	x
O=C(C[C@@H]1CCNC[C@@H]1Cc1cc(CN2CCOCC2)on1)N1CCN(c2ccccc2)CC1	n	n	n	n	n
Cc1nc(-c2ccc(F)cc2)n(Cc2cccc(C(F)(F)F)c2)c(=O)c1CCO	u	n	n	45µM	n
COc1ccc(C(=O)NC2CCN(c3ccc4nnc(-c5ccccc5)n4n3)CC2)cc1	u	x	x	79.4µM	x
CCN(CC)C(=O)CCC1CCN(C(=O)c2ccccc2F)CC1	n	n	n	n	35µM
COC(=O)[C@@H]1Cc2c([nH]c3ccccc23)[C@H]2C[C@@H](NCc3ccccc3)C[C@@H](c3ccccc3F)N21	25.1µM	n	n	25.1µM	n
Cc1ccc(C(CC(=O)N2CCc3ccccc3C2)c2cn(C)c3ccccc23)cc1 (stereo not drawn)	u	u	n	u	35.5µM
CCCCn1c(=O)c(C(=O)N2CCN(C(=O)Cc3ccc(OC)cc3)CC2)nc2cccnc21	n	n	x	n	x
O=C(c1ccccc1)N1CCc2nc(-c3ccc(Cl)cc3)nc(-c3ccccc3)c2C1	u	n	n	22µM	n
Cc1cc(C)cc(C(=O)NC2CCN(c3cc(-c4ccc(F)cc4)[nH]n3)CC2)c1	n	n	n	u	n
COc1ccc(Nc2ccnc(N3CCC(C(=O)N4CCOCC4)CC3)n2)cc1	n	u	x	n	x
Cc1ccccc1Nc1n[nH]c(C(O)c2ccc3c(c2)CCO3)n1 (stereo not drawn)	u	u	n	u	n
Cn1ccc2c(C(=O)NCc3cccnc3)nc(-c3cccc(F)c3)cc21	u	n	u	89µM	n
Cc1ccc(Cn2c(C3CCN(C(=O)c4ccc(C(C)(C)C)cc4)CC3)n[nH]c2=O)cc1	28µM	n	u	25µM	n
Fc1ccccc1OCC1CCCN(c2nccc(-c3cccnc3)n2)C1 (stereo not drawn)	79.4µM	u	n	u	n
Cc1ccc(C(CC(=O)N2CCC(C)CC2)c2cn(C)c3ccccc23)cc1 (stereo not drawn)	n	n	n	n	n
c1ccc(COC2CCN(c3nccc(-c4cccnc4)n3)CC2)nc1	u	n	n	u	n
Cc1nn(-c2ccccc2)c2c1C(C)N(CC1CN([S+](=O)([O-])c3c(C)noc3C)C1)C2=O (stereo not drawn)	n	x	x	u	x
Cc1ccc(CC(=O)NCc2nnc3cc(-c4nc(C5CC5)no4)ccn23)cc1	n	n	n	n	n
Cc1cccc(-c2cnc3n[nH]c(-c4ccccc4)c3n2)c1	u	n	n	71µM	n
CCNC(=O)C1C(c2cccc(NC(=O)Cc3ccccc3)c2)OC(=O)N1Cc1ccc(C)cc1 (stereo not drawn)	n	n	n	u	n
COCCCNC(=O)C(NC(=O)c1cccc(C)c1)C1CCN(C(=O)c2ccc(C)cc2)CC1 (stereo not drawn)	n	n	n	n	n
SMILES	3T3 cytotox	GPT2 inh	hNpr1 antagonist	HEK cytotox	Luciferase inh
O=C(Nc1ccc(Cl)cc1)N1Cc2[nH]cnc2C[C@H]1c1nc(-c2ccc(OC(F)(F)F)cc2)no1	25µM	n	u	20µM	n
CC1=C[C@@H](CNC(=O)c2ccnc(Cl)c2)[C@H](C(C)C)C[C@H]1Cc1nc2ccc(C)cc2[nH]1	18µM	n	u	u	n
COc1ccccc1-c1cccc(C(=O)N2CCC[C@H]2C(=O)NCc2ccccc2F)c1	n	n	x	u	x
COc1ccccc1CCn1cnc(-c2ccccc2)c1-c1cn(C)nc1C	u	n	n	79µM	n
COCCOc1ccc2c(n1)CCN(C(=O)c1sccc1C)C2	u	n	n	n	n
O[C@H]1[C@H](NCc2ccc(OC(F)(F)F)cc2)[C@H]2CO[C@H](O2)[C@@H]1N1CCC(Cc2ccccc2)CC1	u	n	u	44.7µM	n
COCC1CN(C)CC12CCN(C(=O)c1cc3ccccc3[nH]1)CC2 (stereo not drawn)	n	n	n	89.1µM	u
O=C(Nc1cc(-c2ccccn2)nn1-c1ccccc1)c1ccc(Cl)nc1	u	n	x	n	x
Cc1noc(C2CC3(CCN(C(=O)CCCc4c[nH]c5ccccc45)CC3)CN2C)n1 (stereo not drawn)	n	n	n	u	n
O=C(NC1CCCCC1)C1CCCN(Cc2cccc(-c3cccs3)c2)C1 (stereo not drawn)	28.2µM	n	x	u	x
COC(=O)[C@H](Cc1ccc(OC)cc1)NC(=O)[C@H]1CN(S(=O)(=O)c2ccccc2)CCN1C(=O)c1cccs1	u	n	n	79µM	n
CN1CCN(C(=O)c2cc(-c3ccc(Cl)cc3Cl)nc3c2cnn3C)CC1	n	n	x	n	x
O=C(CCN1c2ccccc2Sc2ccccc21)N1CCCC(c2nc(C3CCOCC3)no2)C1 (stereo not drawn)	u	n	n	39.8µM	n
COCC(=O)NC[C@@H]1C=C(C)[C@H](Cc2nc3ccc(C(=O)OC)cc3[nH]2)C[C@H]1C(C)C	100µM	n	n	63µM	n
CC(C)c1nc(-c2ccc(OC3CCN(C(=O)c4ccccc4F)C3)cc2)no1 (stereo not drawn)	u	n	x	u	x
CCn1ccnc1CN(C)Cc1cn(-c2ccccc2C)nc1-c1ccc(OC)c(F)c1	u	u	n	u	n
NC(=O)[C@H](CC1CCCCC1)NC(=O)[C@@H]1CN(S(=O)(=O)c2ccccc2)CCN1C(=O)c1cccs1	25µM	n	n	n	n
COc1ccc(-c2cc(N3CCN(C(=O)c4ccc(OC)c(F)c4)CC3)n[nH]2)cc1	u	n	n	u	n
COc1ccc(-c2cc(N3CCC(NC(=O)c4ccc(C)c(C)c4)CC3)n[nH]2)cc1	u	n	n	u	n
Cn1ncc2c(C(=O)NC3CCC3)cc(-c3ccccc3C(F)(F)F)nc21	n	x	x	u	x
O=C(COc1ccc(Cl)cc1)N1CCC(c2n[nH]c(=O)n2Cc2ccc(F)cc2)CC1	3.2µM	n	n	u	n
CCOC(=O)C1CCCN(C(=O)CC(c2ccc3c(c2)OCO3)c2cn(CC)c3ccccc23)C1 (stereo not drawn)	39.8µM	u	n	u	n
